This is an account of results in PubChem BioAssay (Tox21).

Inconclusive results are not listed. Entries that show only a call come without a potency. Activity calls are given as the source filed them. Calls follow the shape of the dose curve; as a rule, active = well fitted cell-killing curve with a large enough effect in the repeat runs; inconclusive = weak or mixed curves, or effect the other way; inactive = flat fitted curve, though single readings scatter.
Potency is read from the fitted curve at half-maximal effect.

The nature of the experiment: qHTS RealTime-Glo MT Cell Viability Assay in HepG2 cells - 0 hour (AID 1224889). Also: nearly all actives have a fitted effect of over 50% in size. The following applies: RealTime-Glo luminescence; series mostly up to 76.8 µM. From the text:
U.S. Tox21 Program National Center for Advancing Translational Sciences [NCATS] NIH Chemical Genomics Center [NCGC] U.S. Environmental Protection Agency [EPA] National Institutes of Environmental Health Sciences [NIEHS] National Toxicology Program [NTP] U.S. Food and Drug Administration [FDA] Tox21 Assay Overview: Measure of cell viability is critical in the cell-base assay. Analysis of cell viability is necessary for the characterization of cell responses to cytotoxic drugs and environmental stress. A RealTime-Glo MT Cell Viability Assay to monitor cell viability in real time of continues cell culture during 40 hours of compound treatment was used to screen Tox21 10K library compounds in HepG2 cells. The RealTime-Glo MT Cell Viability Assay is a nonlytic, homogeneous, bioluminescent method to measure cell viability in real time using a simple, plate-based method. The assay involves adding NanoLuc luciferase and a cell-permeant prosubstrate to cells in culture. Viable cells reduce the proprietary prosubstrate to generate a substrate for NanoLuc luciferase. This substrate diffuses from cells into the surrounding culture medium, where it is rapidly used by the NanoLuc Enzyme to produce a luminescent signal. The signal correlates with the number of viable cells, making the assay well suited for cytotoxicity studies.
Tox21 Assay Protocol Summary: The mixture of HepG2 cell suspension and reagents were dispensed at 600cells/6 ul/well in 1536-well tissue culture treated black solid bottom plates using a Multidrop dispenser. After the assay plates were incubated at a 37 C/5% CO2 incubator for 5 hours, 23 nL of compounds dissolved in DMSO, positive and negative controls was transferred to the assay plate by a pintool work station. The plates were incubated at 37 C for 40 hours. The luminescence intensity were measured at 0h, 8h, 16h, 24h, 32h and 40h time points using ViewLux plate reader during compound treatment.
For orientation: Quantitative high-throughput screening tests each substance at several concentrations.
In the case of `CCCC1CCCC(=O)O1` (stereo not given), the Potency entry is “inactive”. As for `N#CCCCC(C#N)CCC#N` (stereo not given), the Potency entry is “inactive”. Same read-out and setting: to `CC[C@H](NC(C)C)[C@H](O)c1ccc(O)c2[nH]c(=O)ccc12` belongs “inactive”. As to `O=[N+]([O-])c1ccccc1CCO`, the Potency entry was “inactive”.

As to `C=CCCC`, the Potency entry is “inactive”. On the same count and under the same terms, to `CC(=O)Oc1cccc2c1C(=O)c1c(OC(C)=O)cc(C(=O)O)cc1C2=O` belongs “inactive”; to `CCCCCCCCNC`, “inactive”; to `O=S(=O)(O)c1cc(Cl)c(Cl)cc1Cl`, “inactive”. Same read-out and setting: the same measure for `C=CC(C)(O)CC/C=C(/C)CCC=C(C)C` (stereo not given): “inactive”; for `CC(=O)Nc1ccn(C2COC(COC(=O)c3ccccc3)O2)c(=O)n1` (stereo not given): “inactive”; for `CC(C)=CCC/C(C)=C/C=N/O`: “inactive”. On the same count and under the same terms, the same measure for `O=C1C=CCCC1`: “inactive”; for `O=C1c2ccccc2C(=O)c2c1ccc(O)c2O`: “inactive”; for `CC(=O)c1cccnc1`: “inactive”. With `COc1ccc(C(=O)c2ccc(C)cc2)c(O)c1`, the Potency entry is “inactive”. Consider `FC(F)(Cl)C(F)(Cl)Cl`, for which the Potency result was “inactive”. Same read-out and setting: the same measure for `Cc1c(-c2cccnc2)c2ccccc2n1CCCCC(=O)O`: “inactive”.

For `CC1=CC(=C(c2ccc(N)cc2)c2ccc(N)cc2)C=CC1=N`, the activity change, negative = cytotoxicity is 9.14% [at 6.97 µM] (inactive). Turning to `CC(=O)OCC(=O)[C@@]1(O)CC[C@H]2[C@@H]3CCC4=CC(=O)C=C[C@]4(C)[C@@]3(F)[C@@H](O)C[C@@]21C`, the Potency is 3.01 µM (active). Same read-out and setting: the same measure for `COC(=O)C(C)(C)C`: “inactive”; for `CC1(C)C(=O)NC(=O)N1CO`: “inactive”; for `NC(=O)c1ccccc1`: “inactive”. On the same count and under the same terms, the same measure for `O=C(O)c1ccc(O)c(O)c1`: “inactive”. Consider `CC(C)NC(=O)c1ccccc1N`, for which the Potency entry was “inactive”. Same read-out and setting: to `O=Cc1ccc([N+](=O)[O-])cc1` belongs “inactive”; to `CCC[Si](OC)(OC)OC`, “inactive”.

Regarding `CCCCCCOC(=O)c1ccccc1`, the Potency result was “inactive”. As for `C1=COCCC1`, the Potency entry is “inactive”. With `CCOc1ccc2c(c1)C(C)CC(C)(C)N2` (stereo not given), the Potency result was “inactive”. As to `O=C1CCCN1CCO`, the Potency entry was “inactive”. On to `CCCCCCC/C=C/C=O`, for which the Potency entry is “inactive”.

`CCCCCC1CCC(=O)O1` (stereo not given): the Potency result was “inactive”. Regarding `O=c1[nH]nc(-c2ccc([N+](=O)[O-])o2)o1`, the Potency result is “inactive”.

On to `CCCCOc1ccc(N)cc1`, for which the Potency result is “inactive”. The same measure, in the same setting: the same measure for `Cc1c(N=C=O)cccc1N=C=O`: “inactive”; for `O=c1c2ccccc2oc2ccccc12`: “inactive”. Consider `CC(O)CN` (stereo not given), for which the Potency entry was “inactive”.

As for `NC(=O)c1ccccc1C(N)=O`, the Potency entry was “inactive”. With `Nc1cccc2c(=O)[nH][nH]c(=O)c12`, the Potency result was “inactive”. On the same count and under the same terms, to `O=C(O)COCC(=O)O` belongs “inactive”.
